Compound activity deposited in PubChem BioAssay by Fisher Drug Discovery Resource Center.
Most compounds without a hit are left out; they make up all but 0.24% or so of the library.
hcGAS inh: inhibitors of human cGAS | Q8N884 | recombinant h-cGAS, ATP depletion, Kinase-Glo luminescence | inhibition, % at 12.5 µM | actives 0.081% (n = 290,000) | AID 1259398;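 also: 0% = vehicle reaction and 100% = reaction without DNA for no activity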
NPYLR7 agonist: activates Aedes aegypti NPYLR7 receptor | HEK293T NPYLR7/Galpha15, GCaMP6s calcium fluorescence | AID 1259423 | actives 0.15% (n = 270,000) | activation, % at 10 µM; in the data active = activation above about 40%;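 also: 0% = vehicle and 100% = reference agonist at the receptor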
mcGAS lum: inhibitors of mouse cGAS; actives 0.15% (n = 160,000); Q8C6L5; recombinant cGAS, Kinase-Glo ATP depletion luminescence; inhibition, % at 12.5 µM;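 also: 0% = negative control wells and 100% = reference inhibitor with no enzyme activity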
Numbers without * were called inactive; · = no result shown; ! = not confirmed by another sample. Rule as the data show it, unless noted: active = inhibition above about 40%; inactive = the rest.

SMILES	hcGAS inh	NPYLR7 agonist	mcGAS lum
O=C1NC(=O)C2=Cc3ccc(O)cc3OC2(O)N1 (stereo unspecified)	-1.4	192.9*	-2.5
CC(=O)O.CC(=O)O.[Cd]	73.6*	-9.2	·
O=C(Nc1ccc(C(F)(F)F)cc1)c1cccn(Cc2ccccc2Cl)c1=O	-10.1	12.9	·
CN1CCC2(CCN(Cc3ccncc3Cl)CC2)C1	-7.5	17.1	·
COC(=O)c1ccccc1NC(=O)c1cccn(Cc2cccc(C(F)(F)F)c2)c1=O	-10.3	20.3	·
CCN(CC)c1ccc(C=C2C(=O)N(c3ccccc3)C(=S)N(c3ccccc3)C2=O)cc1	-3.2	-1.9	-6.0
O=C1NC(=O)N(Cc2ccccc2)C(=O)/C1=C\c1ccco1	35.1	-5.4	43.8*
N=c1sccn1Cc1ccccc1Cl	-8.2	-4.0	·
CC(C)c1cncnc1N1CCN2CCN(C)CC2C1 (stereo unspecified)	-4.1	-0.3	·
CCC(NC)c1nc2ccccc2c(=O)n1-c1ccc(F)cc1 (stereo unspecified)	-7.2	1.7	·
C1CCC2(C1)CNCCN2	-2.6	-4.0	·
O=C(Cc1cccc(F)c1)N1CCN(Cc2cccc(-c3noc(-c4ccco4)n3)c2)CC1	-3.6	·	-4.5
Cc1ccccc1N1C(=O)/C(=C/c2ccco2)C(=O)NC1=S	41.2*	-1.8	85.6*
O=[N+]([O-])c1ccc(Cl)c2nonc12	-14.3	139.0*	-4.9
CCNc1ncc(C(=O)N2CCCC3(CCN(C)C3)C2)cn1 (stereo unspecified)	-4.0	4.9	·
O=c1ccc(C2CCCCC2)c2n1C[C@H]1C[C@@H]2CN(C2CCOCC2)C1	-6.8	-8.1	-6.5
O=c1c2ccccc2nc(CCl)n1-c1ccc(F)cc1	0.5	-2.4	48.2*
NC1CCCCC1c1ccc(C(F)(F)F)cc1 (stereo unspecified)	-5.5	1.2	·
Cc1ccsc1C(=O)C1CCCN(CCCn2cccn2)C1 (stereo unspecified)	-4.7	4.0	-11.6
CC(=O)N1CN(C(C)=O)CN(C(C)=O)C1	-1.4	-5.4	·
